B2AR arrestin – beta2AR (human) beta-arrestin recruitment activity. P07550. beta-arrestin recruitment to beta2AR, cell-based reporter. AID 492947. hit rate 0.02% among 330,000. Potency, µM (top dose mostly 46.1 µM), usual class: activators; further: nearly all actives have a fitted effect of over 65% in size
Target sequence (P07550 whole entry, looked up): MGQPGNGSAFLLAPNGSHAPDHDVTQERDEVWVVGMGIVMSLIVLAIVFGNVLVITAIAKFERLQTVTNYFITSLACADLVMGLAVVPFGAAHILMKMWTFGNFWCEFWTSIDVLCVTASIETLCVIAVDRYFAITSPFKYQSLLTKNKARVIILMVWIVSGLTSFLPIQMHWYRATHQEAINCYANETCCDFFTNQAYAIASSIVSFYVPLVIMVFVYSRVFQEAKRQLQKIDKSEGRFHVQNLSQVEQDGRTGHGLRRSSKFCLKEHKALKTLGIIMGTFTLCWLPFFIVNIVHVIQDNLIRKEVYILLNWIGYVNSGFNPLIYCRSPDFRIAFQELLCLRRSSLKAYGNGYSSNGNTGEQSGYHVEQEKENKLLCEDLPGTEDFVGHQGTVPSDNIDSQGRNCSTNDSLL
RORg inh – blocks mouse ROR gamma transcriptional activity. AID 2551. P51450. hit rate 5.4% among 310,000. Potency, µM (doses to about 53.6 µM), usual class: inhibitors. Drosophila S2 Gal4-RORgamma UAS-luciferase reporter, 20 h; further: nearly all actives have a fitted effect of over 60% in size
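In this cell-based reporter format, copper sulfate (700 uM final) drives Gal4–ROR gamma fusion expression from a metallothionein promoter in Drosophila Schneider cells; compounds preincubated 1 hr, reporter read after 20 hr at ambient temperature.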
VP16 counter – Gal4-VP16 reporter inhibition counter-screen; Drosophila S2 Gal4-VP16 UAS-luciferase, luminescence, 20 h; Potency, µM (doses to about 53.6 µM), actives largely listed as inhibitors; hit rate 3.5% among 310,000;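 further: Gal4-VP16 expression switched on by copper sulfate through the metallothionein promoter; nearly all actives have a fitted effect of over 50% in size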
ELG1 DNA repair – ELG1-dependent DNA repair inhibition. HEK293T ELG1-luciferase reporter, luminescence, 16 h; DNA damage induced by 5-fluorouridine. Potency, µM (series often up to 46.1 µM), actives largely listed as inhibitors. hit rate 2.3% among 330,000. AID 504467; further: nearly all actives have a fitted effect of over 55% in size
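DMSO vehicle served as the neutral condition. Each well held 2,000 cells given 5-fluorouridine plus compound; after 16 hr at 37 °C/5% CO2, ONE-Glo was added and luciferase measured 30 min later.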
TSHR antag – antagonists of human thyroid stimulating hormone receptor. P16473. TSHR-expressing cells, TSH-stimulated cAMP HTRF, 2 h; active compounds read low. activity change, negative = inhibition, % at 11.5 µM. hit rate 0.2% among 330,000. AID 504810;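 active means activity change below a set negative limit, meaning inhibition stronger than a set level, cut at about -70% in these data; inconclusive means activity change between two set negative limits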
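Antagonism was scored as loss of TSH-driven cAMP in TSHR cells, stimulated with 4nM TSH (EC80) for 2 hours at 37 deg C and detected by homogeneous HTRF competition immunoassay.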
A number is an active result. Hits are enriched below; roughly 7.5% of the tested compounds scored in any of these assays. Unless noted, the call rests on the fitted dose curve; in most records, active means well fitted curve in the direction sought with a large enough effect; inconclusive means small, poorly fitted or top-dose-only effect, or another doubt; inactive means no such curve, though single readings can be large; an effect the other way counts as inactive or inconclusive.

For CN1C(=O)c2cccc(NCCCN3C(=O)c4ccccc4C3=O)c2C1=O the results were B2AR arrestin inactive, RORg inh inactive, VP16 counter inactive, ELG1 DNA repair inactive and TSHR antag inactive.
For Cc1ccc(-c2ccc(/C=N/N=C3/NC(=O)C(CC(=O)O)S3)o2)c([N+](=O)[O-])c1 (centres undefined) the results were B2AR arrestin inactive, RORg inh inactive, VP16 counter inactive, ELG1 DNA repair inactive and TSHR antag -72.
`c1ccc(CNc2nc(-c3ccc4c(c3)OCO4)nc3ccccc23)cc1` gave RORg inh inactive and VP16 counter inactive.
`COCc1n[nH]c(=S)n1-c1cccc2ccccc12` gave B2AR arrestin inactive, RORg inh inconclusive, VP16 counter inactive, ELG1 DNA repair inactive and TSHR antag inactive.
For O=C(CN(C(=O)CCC(=O)Nc1nccs1)c1ccc(F)cc1)NCc1ccc(F)cc1 the results were B2AR arrestin inactive, RORg inh inactive, VP16 counter inactive and ELG1 DNA repair inactive.
`CCOC(=O)Cn1c(CN2CCc3ccccc3C2)nc2c1c(=O)n(C)c(=O)n2C` gave B2AR arrestin inactive, RORg inh inactive, VP16 counter 4µM, ELG1 DNA repair inconclusive and TSHR antag inactive.
For O=C(Nc1cccc(F)c1)N1CC2(CCN(C(=O)c3cccc(F)c3)CC2)C1 the results were RORg inh inactive and VP16 counter inactive.
Screening Nc1nc(-c2ccc(Oc3ccccc3)cc2)cs1 returned B2AR arrestin inactive, RORg inh inactive, VP16 counter inactive, ELG1 DNA repair inconclusive and TSHR antag inactive.
Screening Cc1cccnc1NC(=O)c1cccc(S(=O)(=O)N2CCCc3ccccc32)c1 returned B2AR arrestin inactive, RORg inh 11µM, VP16 counter inconclusive, ELG1 DNA repair inconclusive and TSHR antag inactive.
For Cc1cccc(NC(=S)N2CCN(Cc3ccccc3)CC2)c1C the results were B2AR arrestin inactive, RORg inh 8.91µM, VP16 counter inconclusive, ELG1 DNA repair inactive and TSHR antag inactive.
Screening Cc1onc(-c2ccccc2Cl)c1C(=O)NCc1nc(-c2ccc(C(F)(F)F)cc2)no1 returned B2AR arrestin inactive, RORg inh inactive, VP16 counter inconclusive, ELG1 DNA repair 14.6µM and TSHR antag inactive.
Screening O=C(Nc1nnc(-c2ccccc2)s1)c1ccc(F)cc1 returned B2AR arrestin inactive, RORg inh inactive, VP16 counter inactive, ELG1 DNA repair inconclusive and TSHR antag inactive.
Screening COc1cc(/C=C/c2ccc3c(Br)cc(Br)c(O)c3n2)ccc1O returned B2AR arrestin inconclusive, RORg inh 0.398µM, VP16 counter 0.316µM, ELG1 DNA repair inconclusive and TSHR antag inactive.
`COc1ccc(C(=O)NC(=S)Nc2cccc(NC(=O)c3ccco3)c2)cc1[N+](=O)[O-]` gave B2AR arrestin inactive, RORg inh 10µM, VP16 counter inconclusive, ELG1 DNA repair inconclusive and TSHR antag inactive.
For Cc1cnn(CCC(=O)NNC(=S)Nc2ccccc2)c1 the results were B2AR arrestin inactive, RORg inh 0.1µM, VP16 counter 1.12µM, ELG1 DNA repair inactive and TSHR antag inactive.
`O=C(CSc1nnc(Nc2ccccc2F)s1)NC1CC1` gave B2AR arrestin inactive, ELG1 DNA repair inconclusive and TSHR antag inactive.
COc1ccc(C2/C=C\CN(CC(C)C)C(C)C(=O)N2Cc2ccc(F)cc2)cc1 (centres undefined) was read as RORg inh inactive and VP16 counter inactive.
Screening COCCNc1ncncc1-c1c(C)noc1C returned RORg inh inactive and VP16 counter inactive.
CC1CC=CC2C1C(=O)N(Cc1ccccc1)C2c1ccc(F)c(-c2ccc(N(C)C)cc2)c1 (centres undefined) was read as RORg inh inactive and VP16 counter inactive.
CSCCC(NC(=O)c1ccccc1Br)C(=O)NNC(=O)c1cc(C)oc1C (centres undefined) was read as B2AR arrestin inactive and ELG1 DNA repair inactive.
For Cc1cccc(NC(=O)c2nc[nH]c2C(=O)NCCN(CCNC(=O)c2[nH]cnc2C(=O)Nc2cccc(C)c2)CCNC(=O)c2[nH]cnc2C(=O)Nc2cccc(C)c2)c1 the results were B2AR arrestin inactive, ELG1 DNA repair inactive and TSHR antag inactive.
`COc1ccc(CCNC(=S)NCCc2c[nH]c3ccccc23)cc1` gave B2AR arrestin inactive, RORg inh 12.6µM, VP16 counter inconclusive, ELG1 DNA repair inactive and TSHR antag inactive.
NC(=S)COc1ccccc1 was read as B2AR arrestin inactive, RORg inh 22.4µM, VP16 counter inactive, ELG1 DNA repair inactive and TSHR antag inactive.
For CC(C)CCCC(C)C1CCC2C3CC=C4CC(O)CC[C@@]4(C)C3CC[C@@]12C (some centres undefined) the results were RORg inh inactive and VP16 counter inactive.
`Nc1ccc(C(=O)N/N=C/c2cn(Cc3ccccc3)c3ccccc23)cc1` gave B2AR arrestin inactive, RORg inh 11µM, VP16 counter inconclusive, ELG1 DNA repair inactive and TSHR antag inactive.
Fc1cccc(CCN2C(=S)NC[C@@H]2Cc2ccccc2)c1 was read as B2AR arrestin inactive, RORg inh 2.24µM, VP16 counter 7.08µM, ELG1 DNA repair inactive and TSHR antag inactive.
COc1ccc(/C=C/C(=O)Nc2cccc(F)c2)cc1S(=O)(=O)N1CCOCC1 was read as B2AR arrestin inactive, RORg inh inactive, VP16 counter inactive, ELG1 DNA repair 20.6µM and TSHR antag inactive.
Screening CCc1ccc(Nc2nc(N)nc(CSc3nc4ccccc4s3)n2)cc1 returned B2AR arrestin inactive, RORg inh 13µM, VP16 counter inconclusive, ELG1 DNA repair inconclusive and TSHR antag inactive.
For Cc1onc(-c2ccccc2Cl)c1C(=O)c1ccccc1 the results were B2AR arrestin inactive, RORg inh inactive, VP16 counter inactive, ELG1 DNA repair inconclusive and TSHR antag inactive.
For CCc1n[nH]c(=S)n1/N=C/c1cccc2ccccc12 the results were B2AR arrestin inactive, RORg inh 7.1µM, VP16 counter 7.9µM, ELG1 DNA repair inactive and TSHR antag inactive.
CC1(C)C(=O)Nc2ccccc2N1C(=O)COc1ccccc1C#N was read as B2AR arrestin inactive, ELG1 DNA repair inactive and TSHR antag inactive.
Screening CC(=O)c1cccc(NC(=O)C2CC(=O)N(C3CCCC3)C2)c1 (centres undefined) returned B2AR arrestin inactive, ELG1 DNA repair inactive and TSHR antag inactive.
`Cn1cccc1C(=O)N1CCC2(CCN(C(=O)Nc3cccc(C#N)c3)CC2)CC1` gave RORg inh inactive and VP16 counter inactive.
